Test results reported in PubChem BioAssay AID504913 (The Scripps Research Institute Molecular Screening Center, 2011).
The other results are listed elsewhere or left out. Unmarked numbers belong to inactive results. The source made the active and inactive calls. No stated cut-off is given here; in the data, active means activation above about 18%; inactive means the rest.

Experiment: activation of mu-delta opioid heterodimer signal – cell-based, luminescence, counter-screen for HTR5A agonist project (AID 504913)
Settings: U2OS counter-screen cells, complementation luminescence, 3 h; at 9.3 µM; active compounds read high

Going from `Cc1c(C(=O)OCC(=O)N2CCCC2=O)oc2ccccc12` to `CCn1nc(C(=O)OCC(=O)N2c3ccccc3CC2C)c2ccccc2c1=O` (stereo not given), the activation falls from 1.27% to 1.02%.

First: CC(=O)c1c(C)[nH]c(C(=O)OCC(=O)Nc2c(C)cccc2C)c1C
Second: Cc1ccc(-c2csc(SCC(=O)Nc3cc(C)on3)n2)cc1
The activation of the first is higher: 1.59% for the first, 0.69% for the second.

Compared with `O=C(Nc1ccc(C(=O)N2CCOCC2)cc1)Nc1cccc(C(F)(F)F)c1`, `Cc1oc2c(F)c(F)c(F)c(F)c2c1S(=O)(=O)Nc1cccc(C(F)(F)F)c1` is lower in activation: 0.41% for the first, -0.99% for the second.

First: CCCOc1ccc(C(=O)C(CCC(CNCC)C(=O)c2ccc(OCCC)cc2)CNCC)cc1 (stereo not given)
Second: Cc1ccc(CN2CCN(Cc3ccc(OCCO)cc3)CC2CCO)o1 (stereo not given)
The activation of the first is lower: -0.5% for the first, -0.37% for the second.

First: c1cc(-c2nn[nH]n2)ccc1CN1CCCCC1
Second: CC1CCN(S(=O)(=O)c2nnc(NC(=O)COc3ccccc3F)s2)CC1
The activation of the first is lower: 0.2% for the first, 3.72% for the second.

Going from `O=C(c1cccnc1)N(c1cc2sc(=O)oc2c2ccccc12)S(=O)(=O)c1ccccc1` to `COc1cc2c(-c3ccc4c(c3)OCO4)c(-c3ccsc3)oc(=O)c2cc1OC`, the activation falls from 4.54% to -2.61%.

Going from `COc1ccc(S(=O)(=O)N2CCN(CC(=O)N3c4ccccc4CC3C)CC2)cc1OC` (stereo not given) to `COc1c(Cl)cc(C(=O)Nc2ccc(Cl)cn2)cc1Cl`, the activation rises from 4.47% to 9.05%.

In the case of `Cc1ccc(CCC(=O)Nc2ncc(Cc3cc(Cl)ccc3Cl)s2)o1`, the activation is reported as 32.2% (active).
